Assay [1] can be described thus: ATG_FoxO_CIS: Attagene CIS-FACTORIAL HepG2 Assay for human Forkhead box O (FoxO) (AID 2282943; active = hit-call score of the fitted dose curve at least 0.9, where 1 is the maximum; inactive = score below 0.9). The conditions noted are these: HepG2 Attagene cis-reporter, FoxO element, mRNA; actives raise or lower the signal. The procedure, abridged:
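Read-out: fluorescence of 6-FAM-labelled reporter cDNA fragments resolved by capillary electrophoresis. Transiently transfected HepG2 cells were dosed for 24 h; activity fitted in both directions relative to DMSO controls.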

Assay [2] is described as follows: ATG_GRE_CIS: Attagene CIS-FACTORIAL HepG2 Assay for human Glucocorticoid Response Elements (GRE) (AID 2282947; active = hit-call score of the fitted dose curve at least 0.9, where 1 is the maximum; inactive = score below 0.9). Conditions: HepG2 GRE cis-reporter, Attagene multiplex mRNA; actives raise or lower the signal. In a few lines:
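Transiently transfected HepG2 cells carrying GRE cis-reporter units (endogenous TF activity) dosed 24 h; reporter mRNA quantified by RT-PCR, 6-FAM labelling, HpaI digestion and capillary electrophoresis. Bidirectional fit versus DMSO baseline.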

Assay [3] can be described thus: ATG_RORE_CIS: Attagene CIS-FACTORIAL HepG2 Assay for human RAR-related Orphan Receptor Element (RORE) (AID 2282959; active = hit-call score of the fitted dose curve at least 0.9, where 1 is the maximum; inactive = score below 0.9). The conditions noted are these: HepG2 Attagene cis-factorial RORE reporter, mRNA; actives raise or lower the signal. In a few lines:
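HepG2 cells carrying transiently transfected cis-regulated reporter units; RORE-driven reporter mRNA quantified 24 h post-dosing by RT-PCR, 6-FAM primer extension, HpaI digestion and capillary electrophoresis. Bidirectional fit versus DMSO.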

A short description of assay [4]: ATG_SREBP_CIS: Attagene CIS-FACTORIAL HepG2 Assay for human Sterol Regulatory Element Binding (SREBP) (AID 2282962; active = hit-call score of the fitted dose curve at least 0.9, where 1 is the maximum; inactive = score below 0.9). Conditions: HepG2 Attagene cis-factorial SREBP reporter, mRNA; actives raise or lower the signal. The procedure, abridged: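 Twenty-four hours after chemical dosing of transfected HepG2 cultures, reporter RNA was converted to cDNA, amplified, end-labelled with 6-FAM and resolved by capillary electrophoresis. Responses were fitted relative to DMSO.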

Assay [5] in a line: ATG_NFI_CIS: Attagene CIS-FACTORIAL HepG2 Assay for human Nuclear Factor I (NFI) (AID 2282989; active = hit-call score of the fitted dose curve at least 0.9, where 1 is the maximum; inactive = score below 0.9). Conditions: HepG2 cis-regulatory reporter, NFI response element transcription; actives raise or lower the signal. In a few lines: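 Reporter transcription driven by endogenous transcription factors in HepG2 cells; 24 h treatment. Quantitation by labelled RT-PCR fragments on capillary electrophoresis, gain- or loss-of-signal relative to DMSO.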

Assay [6] concerns the target human Retinoid X Receptor beta (RXRb), RXRB (gene 6257) (UniProt P28702). The assay is described as follows: ATG_RXRb_TRANS: Attagene TRANS-FACTORIAL HepG2 Assay for human Retinoid X Receptor beta (RXRb) (AID 2283013). In a few lines:
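Transfect HepG2 with GAL4-UAS multi-reporter constructs (chimeric NR-Gal4, TRANS format); dose compound 24 h; isolate RNA, RT-PCR, FAM primer extension, HpaI digest; quantify by capillary electrophoresis; positive direction vs DMSO.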

Assay [7] in a line: TOX21_p53_BLA_p2_viability: Viability Assessment in the Tox21 HCT-116 p53 Agonism Beta-lactamase Assay, Phase 2 (AID 2283591).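 Note: compound exposure lasted 16 h at 37 °C; actives lower the ATP signal meaning cytotoxicity.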 The procedure, abridged: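 HCT116 p53-bla cells, 4000/well, dosed after 5 h plating (217-fold dilution of DMSO stocks) and incubated 16 h at 37C. Viability taken as cellular ATP by CellTiter-Glo luminescence after 30 min RT; signal loss marks cytotoxicity.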

For assay [8], the target named is Cellular tumor antigen p53 (Homo sapiens) (UniProt P04637). The assay is described as follows: TOX21_p53_BLA_p2_ratio: Tox21 HCT-116 p53 Agonism Beta-lactamase Assay, Ratio, Phase 2 (AID 2283592). In a few lines:
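Human colon HCT116 cells with an inducible p53 beta-lactamase reporter are exposed to test chemicals for 16 h at 37C. Reporter induction is read as the 460/530 nm emission ratio after CCF4-AM loading, normalized to DMSO.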

For assay [9] the target is unchanged. As to the kind of experiment: TOX21_p53_BLA_p3_ratio: Tox21 HCT-116 p53 Agonism Beta-lactamase Assay, Ratio, Phase 3 (AID 2283596). In a few lines:
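HCT116 p53-bla cells (4000/well) given compound in DMSO (217-fold dilution) after 5 h, incubated 16 h at 37C. CCF4-AM substrate 2 h at room temperature; 460/530 nm emission ratio, gain fitted against DMSO.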

The target is the same in assay [10]. The assay is described as follows: TOX21_p53_BLA_p5_ratio: Tox21 HCT-116 p53 Agonism Beta-lactamase Assay, Ratio, Phase 5 (AID 2283599). In a few lines: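 HCT-116 p53-bla cells (4000/well) plated 5 h, dosed with compound (217-fold DMSO dilution) for 16 h at 37 C; CCF4-AM substrate 2 h at room temperature. Activity is the 460/530 nm emission ratio (405 nm excitation), fitted in gain-of-signal direction versus DMSO.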

Assay [11] can be described thus: TOX21_p53_BLA_p5_viability: Viability Assessment in the Tox21 HCT-116 p53 Agonism Beta-lactamase Assay, Phase 5 (AID 2283600). In a few lines:
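Seeded cells (4000/well) settle 5 h before compound addition. Plates then incubate 16 h at 37C, receive FRET substrate for 2 h, and finally CellTiter-Glo, with luminescence measured after a 30 min room-temperature incubation.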

Assay [12] deals with Cellular tumor antigen p53 (Homo sapiens) (UniProt P04637). The assay is described as follows: TOX21_p53_BLA_p4_ratio: Tox21 HCT-116 p53 Agonism Beta-lactamase Assay, Ratio, Phase 4 (AID 2283601). The procedure, abridged: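 HCT-116 p53 beta-lactamase reporter cells (4000/well) preincubated 5 h, then compound (217-fold dilution of DMSO stock) for 16 h at 37C. CCF4-AM substrate added 2 h at room temperature; 460/530 nm emission ratio fitted upward versus DMSO.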

In assay [13] the target is Hepatocyte nuclear factor 3-beta (Homo sapiens) (UniProt Q9Y261). As to the kind of experiment: ATG_FoxA2_CIS: Attagene CIS-FACTORIAL HepG2 Assay for human Forkhead box A2 (FOXA2) (AID 2282942; active = hit-call score of the fitted dose curve at least 0.9, where 1 is the maximum; inactive = score below 0.9). The conditions noted are these: HepG2 cis-reporter transcription factor activity, 24 h; actives raise or lower the signal. In a few lines: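 HepG2 transiently transfected with a multiplexed cis-promoter reporter library read endogenous FOXA2 activity. After 24 h compound exposure, reporter mRNA was quantified by RT-PCR, HpaI digestion and capillary electrophoresis. Bidirectional fit against DMSO.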

In assay [14] the target is Hepatocyte nuclear factor 4-alpha (Homo sapiens) (UniProt P41235). As to the kind of experiment: ATG_HNF4a_TRANS: Attagene TRANS-FACTORIAL HepG2 Assay for human Hepatocyte Nuclear Factor 4 alpha (HNF4a) (AID 2282982). Conditions: HepG2 HNF4a transactivation reporter, mRNA readout. The procedure, abridged: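 HepG2 cells transiently transfected with HNF4a-Gal4 chimera and GAL4-UAS reporter units, dosed for 24 h. Reporter mRNA measured by RT-PCR, fluorescent primer extension and capillary electrophoresis; gain-of-signal fitted relative to DMSO.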

The target of assay [15] is human Peroxisome Proliferator-activated Receptor alpha (PPARa), PPARA (gene 5465) (UniProt Q07869). The assay is described as follows: ATG_PPARa_TRANS: Attagene TRANS-FACTORIAL HepG2 Assay for human Peroxisome Proliferator-activated Receptor alpha (PPARa) (AID 2283001). In a few lines: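 HepG2 cells transiently transfected with multiplexed GAL4-UAS reporters driven by exogenous chimeric NR-Gal4 proteins; reporter mRNA measured after 24 h dosing. Read-out by RT-PCR, 6-FAM labelling, HpaI digestion and capillary electrophoresis; gain of signal versus DMSO.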

Assay [16] in a line: ATG_PBREM_CIS: Attagene CIS-FACTORIAL HepG2 Assay for human Phenobarbital-responsive Enhancer Module (PBREM) (AID 2282955; active = hit-call score of the fitted dose curve at least 0.9, where 1 is the maximum; inactive = score below 0.9). Conditions: HepG2 PBREM cis-reporter, Attagene multiplexed transcription; actives raise or lower the signal. In a few lines:
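HepG2 cells transiently transfected with multiple cis-regulated reporter units measure endogenous transcription factor activity; 24 h compound exposure. Reporter mRNA quantified by RT-PCR, fluorescent labelling, HpaI digestion and capillary electrophoresis; bidirectional fit versus DMSO.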

Assay [17] in a line: ATG_M_32_TRANS: Attagene TRANS-FACTORIAL HepG2 Assay for M32 Transcription Factor (Internal Marker) (AID 2282984).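 Note: transcript level of a background control reporter unit measured by RT-PCR and capillary electrophoresis.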 The conditions noted are these: HepG2 Attagene TRANS M32 internal marker reporter. In a few lines:
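HepG2 cells transiently transfected with GAL4-UAS reporter units, dosed for 24 hours. Reporter mRNA quantified by RT-PCR, 6-FAM labelling, HpaI digestion and capillary electrophoresis; internal-marker signal fitted upward relative to DMSO.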

Assay [18] can be described thus: TOX21_p53_BLA_p3_viability: Viability Assessment in the Tox21 HCT-116 p53 Agonism Beta-lactamase Assay, Phase 3 (AID 2283593).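 Note: cells exposed to compound for 16 h before reading.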 In a few lines: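 HCT116 cells, 4000/well, dosed 5 h after plating by pin transfer (217-fold dilution from DMSO stock) and incubated 16 h at 37C, 5% CO2. Viability read as ATP luminescence with CellTiter-Glo after 30 min at room temperature.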

Assay [19] can be described thus: ATG_NF_kB_CIS: Attagene CIS-FACTORIAL HepG2 Assay for human Nuclear Factor Kappa B (NF-kB) (AID 2282991; active = hit-call score of the fitted dose curve at least 0.9, where 1 is the maximum; inactive = score below 0.9). The conditions noted are these: HepG2 Attagene cis-factorial NF-kB reporter mRNA; actives raise or lower the signal. The procedure, abridged: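 HepG2 cells transfected with cis-promoter-driven reporter units, so endogenous transcription factor activity is measured. Reporter mRNA quantified 24 h after dosing by RT-PCR and capillary electrophoresis, with bidirectional fitting against DMSO.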

The target in assay [20] is Retinoic acid receptor alpha (Homo sapiens) (UniProt P10276). The assay is described as follows: ATG_DR5_RAR_CIS: Attagene CIS-FACTORIAL HepG2 Assay for human Retinoic Acid Receptor Alpha (RARE), DR5 submotif (AID 2282934; active = hit-call score of the fitted dose curve at least 0.9, where 1 is the maximum; inactive = score below 0.9). The conditions noted are these: HepG2 Attagene cis-factorial RARE DR5 reporter, mRNA; actives raise or lower the signal. In a few lines: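 Read-out: DR5-driven reporter transcript measured by RT-PCR, 6-FAM primer extension, HpaI digest and capillary electrophoresis. Human HepG2 liver cells carry transiently transfected cis-element reporter constructs; dosing lasts 24 h. Gain or loss of signal fitted against DMSO baseline.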

Results filed as inconclusive are left out. Calls of active or inactive are those of the source. Rule for the calls, unless noted: active = hit-call score of the fitted dose curve at least 0.9, where 1 is the maximum; inconclusive = response in the unintended direction; inactive = score below 0.9.

Retinoic acid receptor alpha (Homo sapiens), sequence (P10276 whole entry, looked up): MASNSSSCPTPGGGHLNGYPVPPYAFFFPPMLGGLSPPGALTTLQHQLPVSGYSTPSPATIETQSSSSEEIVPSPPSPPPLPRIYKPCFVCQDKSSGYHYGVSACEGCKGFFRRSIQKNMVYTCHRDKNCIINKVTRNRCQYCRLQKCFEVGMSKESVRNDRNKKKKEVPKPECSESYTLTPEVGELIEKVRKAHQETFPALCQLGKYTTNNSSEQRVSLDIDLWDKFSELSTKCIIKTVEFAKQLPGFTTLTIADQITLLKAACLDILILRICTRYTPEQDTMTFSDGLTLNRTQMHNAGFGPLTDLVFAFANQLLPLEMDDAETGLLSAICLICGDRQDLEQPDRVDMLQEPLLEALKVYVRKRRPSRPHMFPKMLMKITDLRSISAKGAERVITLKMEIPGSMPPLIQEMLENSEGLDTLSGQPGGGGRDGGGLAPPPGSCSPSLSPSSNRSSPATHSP
Cellular tumor antigen p53 (Homo sapiens), sequence (P04637 whole entry, looked up): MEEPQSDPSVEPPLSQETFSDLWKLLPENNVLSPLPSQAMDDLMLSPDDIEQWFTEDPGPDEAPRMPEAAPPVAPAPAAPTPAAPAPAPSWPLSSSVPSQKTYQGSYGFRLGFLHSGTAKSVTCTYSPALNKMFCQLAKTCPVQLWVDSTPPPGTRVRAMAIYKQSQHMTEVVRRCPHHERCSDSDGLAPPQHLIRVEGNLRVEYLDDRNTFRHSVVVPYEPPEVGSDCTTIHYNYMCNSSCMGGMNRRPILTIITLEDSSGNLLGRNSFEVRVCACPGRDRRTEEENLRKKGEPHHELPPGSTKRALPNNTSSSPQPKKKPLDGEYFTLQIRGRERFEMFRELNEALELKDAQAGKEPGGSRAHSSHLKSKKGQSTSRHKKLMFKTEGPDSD
Hepatocyte nuclear factor 4-alpha (Homo sapiens), sequence (P41235 whole entry, looked up, the tested form may be a part): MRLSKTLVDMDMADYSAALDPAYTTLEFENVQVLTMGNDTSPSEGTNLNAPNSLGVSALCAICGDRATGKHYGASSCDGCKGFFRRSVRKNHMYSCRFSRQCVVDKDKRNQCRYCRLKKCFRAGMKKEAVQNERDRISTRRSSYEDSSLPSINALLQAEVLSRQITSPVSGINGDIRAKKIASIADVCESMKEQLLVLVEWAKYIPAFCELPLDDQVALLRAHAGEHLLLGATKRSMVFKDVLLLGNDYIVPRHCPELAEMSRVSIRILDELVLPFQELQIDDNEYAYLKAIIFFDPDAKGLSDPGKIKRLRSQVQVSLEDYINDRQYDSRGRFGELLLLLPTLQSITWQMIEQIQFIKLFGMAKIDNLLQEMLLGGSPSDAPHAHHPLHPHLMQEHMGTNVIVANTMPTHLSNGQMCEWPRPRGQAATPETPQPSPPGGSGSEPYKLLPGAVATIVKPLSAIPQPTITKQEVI
human Retinoid X Receptor beta (RXRb), RXRB (gene 6257), sequence (P28702 whole entry, looked up, the tested form may be a part): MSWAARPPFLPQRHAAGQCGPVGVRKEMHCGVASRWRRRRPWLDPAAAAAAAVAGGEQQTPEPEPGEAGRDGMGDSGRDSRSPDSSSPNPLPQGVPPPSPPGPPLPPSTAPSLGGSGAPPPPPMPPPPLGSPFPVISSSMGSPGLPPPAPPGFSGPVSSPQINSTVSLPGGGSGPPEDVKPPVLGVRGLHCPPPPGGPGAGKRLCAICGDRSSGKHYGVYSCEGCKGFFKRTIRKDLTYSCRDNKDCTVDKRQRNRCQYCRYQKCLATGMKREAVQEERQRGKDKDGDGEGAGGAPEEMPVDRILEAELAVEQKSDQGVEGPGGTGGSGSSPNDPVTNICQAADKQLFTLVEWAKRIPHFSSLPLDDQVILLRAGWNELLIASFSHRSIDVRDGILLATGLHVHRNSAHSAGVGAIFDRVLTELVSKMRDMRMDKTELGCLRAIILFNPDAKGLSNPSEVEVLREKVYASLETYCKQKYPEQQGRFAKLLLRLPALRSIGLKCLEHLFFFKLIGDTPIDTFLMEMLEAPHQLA
Hepatocyte nuclear factor 3-beta (Homo sapiens), sequence (Q9Y261 whole entry, looked up): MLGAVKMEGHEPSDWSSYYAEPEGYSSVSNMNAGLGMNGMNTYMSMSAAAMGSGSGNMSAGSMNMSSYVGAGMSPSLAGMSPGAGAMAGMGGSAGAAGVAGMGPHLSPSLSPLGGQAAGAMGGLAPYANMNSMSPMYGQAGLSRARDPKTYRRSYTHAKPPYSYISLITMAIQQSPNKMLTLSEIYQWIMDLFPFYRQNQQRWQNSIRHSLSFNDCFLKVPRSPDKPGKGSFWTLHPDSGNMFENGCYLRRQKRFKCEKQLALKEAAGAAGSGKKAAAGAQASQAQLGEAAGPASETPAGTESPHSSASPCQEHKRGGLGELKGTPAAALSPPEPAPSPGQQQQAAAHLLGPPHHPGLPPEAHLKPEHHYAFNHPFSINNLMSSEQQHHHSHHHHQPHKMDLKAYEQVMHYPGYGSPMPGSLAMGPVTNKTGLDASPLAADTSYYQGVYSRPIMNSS
human Peroxisome Proliferator-activated Receptor alpha (PPARa), PPARA (gene 5465), sequence (Q07869 whole entry, looked up, the tested form may be a part): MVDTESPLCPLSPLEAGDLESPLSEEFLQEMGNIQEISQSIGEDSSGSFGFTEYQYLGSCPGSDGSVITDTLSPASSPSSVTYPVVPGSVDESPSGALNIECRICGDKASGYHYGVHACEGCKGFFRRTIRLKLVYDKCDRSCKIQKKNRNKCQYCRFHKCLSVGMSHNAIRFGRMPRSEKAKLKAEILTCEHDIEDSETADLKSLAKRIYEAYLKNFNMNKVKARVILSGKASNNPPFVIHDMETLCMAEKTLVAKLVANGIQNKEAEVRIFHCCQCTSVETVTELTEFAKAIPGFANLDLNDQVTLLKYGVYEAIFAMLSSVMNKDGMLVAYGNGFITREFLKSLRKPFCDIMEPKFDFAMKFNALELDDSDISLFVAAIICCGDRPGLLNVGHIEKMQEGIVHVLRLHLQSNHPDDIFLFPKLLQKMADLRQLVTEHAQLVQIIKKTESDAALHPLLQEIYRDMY

Consider `CC/C=C/CCO`, for which the result in [1], in assay [2], in assay [3], in assay [4], in [5] and in assay [6] was inactive. The call in assay [7], in assay [8], in assay [9], in assay [10], in [11] and in [12] was inactive.

For the molecule `CC[N+](CC)(CC(=O)Nc1c(C)cccc1C)Cc1ccccc1` (tested in a mixture with another compound), the molecule was classed as inactive in assay [13], in assay [1], in assay [14] and in [5].

With `CCCC[N+]1(C)CCCC1`, the molecule was classed as inactive in assay [13], in assay [4] and in assay [15].

The AC50 is the concentration at which the activity in the assay is half-maximal. As for `O=C(O)Cc1c[nH]c2ccccc12`, the molecule was classed as inactive in assay [13], in assay [1], in assay [2], in [16], in assay [4] and in [14]. Moreover, the molecule was classed as inactive in assay [17], in assay [5], in assay [15], in [7], in assay [8] and in [18]. Moreover, the result in assay [9], in [10], in assay [11] and in assay [12] was inactive. Further, in assay [6], the half-maximal activity concentration (AC50) is 73.7 µM (active).

On to `CC1=NN(c2cc(Cl)c(S(=O)(=O)O)cc2Cl)C(=O)C1N=Nc1ccc(S(=O)(=O)O)cc1` (centres undefined), for which the call in [1], in [3], in assay [4], in [19], in [6] and in assay [7] was inactive. Also, the outcome in assay [8], in [9], in assay [10], in assay [11] and in assay [12] was inactive.

Regarding `CC1=C(CC(=O)O)c2cc(F)ccc2/C1=C\c1ccc(S(C)=O)cc1` (centres undefined), the result in [1], in assay [2], in [3], in [4], in assay [17] and in [5] was inactive. The result in assay [19], in assay [15], in assay [6], in [7], in assay [18] and in assay [10] was inactive. Besides, the result in assay [11] was inactive. Besides, the AC50 in assay [16] was 26 µM (active).

As for `Sc1nc2ccccc2s1`, the call in assay [20], in assay [1], in [2], in assay [16], in [17] and in [5] was inactive. For the same molecule, the result in [15], in [6], in [8], in assay [9], in [10] and in assay [12] was inactive. The AC50 in [3] is 19.3 µM (active); in assay [7], 0.000211 µM (active); in assay [18] it was 0.000124 µM (active); in assay [11], 0.000128 µM (active).

Regarding `C=CCOC(=O)C(=C)C`, the molecule was called inactive in assay [20], in [13], in [1], in assay [2], in assay [16] and in assay [3]. The molecule was classed as inactive in assay [14], in assay [5], in assay [15], in assay [6], in [8] and in [18]. Further, the outcome in assay [9], in assay [10] and in [12] was inactive.

On to `COC(=O)[C@]1(C)CCC[C@@]2(C)[C@H]1CC=C1C=C(C(C)C)CC[C@@H]12`, for which the molecule was called inactive in assay [20], in assay [1], in assay [2], in assay [16], in assay [3] and in [17]. Also, the molecule was classed as inactive in assay [5], in assay [19], in assay [6], in [7], in assay [8] and in [18]. In addition, the outcome in assay [9] was inactive.

Take `NCc1ccccc1`: the molecule was classed as inactive in [1], in assay [2], in [16], in assay [4], in assay [14] and in assay [17]. Further, the outcome in assay [5], in [15], in assay [6], in assay [7], in assay [8] and in assay [18] was inactive. In addition, the result in assay [10] and in assay [12] was inactive.

These data come from PubChem BioAssay (EPA / NIEHS).
